# Hit rate of the full screen: of about 7,900 compounds, about 400 (5.1%) showed an effect of 50% or more. Only a selection was taken, and strong results are over-represented in it overall.
# Molecular target: Parkinson's disease protein 7 (PARK7/DJ1) (human, UniProt Q99497)
# Test: primary screen, percent inhibition; read as competition with a fluorescent probe by fluorescence polarization; higher = more effect of the substance
# Conditions: 100 µM
# Method: The screen was conducted using the conditions as described above in 1536-well plates (Corning 3724) with a reaction volume of 8 μL per well. The compound library containing 7887 covalent fragments was purchased at Enamine Ltd. and received as 100 mM DMSO stocks in 384 well LDV Echo plates (Labcyte LP-0200). Stock solutions of 0.26 μM PARK7 and 80 nM JYQ-107 were prepared. Using a Labcyte Echo550 acoustic dispenser, 8 nL of the DMSO stock solution of the library compounds was transferred from the source plates into the empty 1536-well screening plates to obtain a 100 μM final compound concentration. Next, PARK7 (6 μL, final concentration 0.2 μM) was dispensed using a Biotek MultiflowFX liquid dispenser and incubated for 2 h, followed by dispensing the probe JYQ-107 (2 μL, final concentration 20 nM). After 2 h incubation, the FP signal was recorded on a BMG Labtech PHERAstar plate reader (λex/em 480/520 nm). The relative loss of FP signal compared with reference controls was used to calculate the remaining enzyme activity.
# Parkinson's disease protein 7 (PARK7/DJ1), sequence (Q99497 whole entry, looked up): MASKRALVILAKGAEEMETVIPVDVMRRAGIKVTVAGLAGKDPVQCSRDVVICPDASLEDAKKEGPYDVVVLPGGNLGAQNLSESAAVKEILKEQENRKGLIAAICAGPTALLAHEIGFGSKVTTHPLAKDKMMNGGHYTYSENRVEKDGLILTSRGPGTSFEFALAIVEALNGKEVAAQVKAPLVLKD
row,Compound,Inhibition %
1,CC(=O)NCc1ccc(C(=O)CCl)o1,92.2%
2,CC(C)(C)C(=O)NNS(=O)(=O)c1cccc(S(=O)(=O)F)c1,97.2%
3,O=C(C=Cc1nccs1)N1CCc2ccccc21,14.3%
4,O=c1[nH]c(=O)n(C2CC2)c2nc(C3CC3)nc(S)c12,3.15%
5,O=C(CCl)NCc1cccc(NC(=O)C2CC2)c1,11.4%
6,O=C(NCC1CCC(O)C1)c1cc(B(O)O)ccc1F (stereo not drawn),1.49%
7,Cc1cccc(OCC(=O)Nc2ccc(S(=O)(=O)F)cc2)c1,9.17%
8,Cc1cccc(NC2C=CS(=O)(=O)C2)c1 (stereo not drawn),7.19%
9,Cl.O=C(CCl)Nc1ccccn1,14.1%
10,CC1(C)OB(c2cccc3c2CCO3)OC1(C)C,9.99%
11,CCN(C(=O)CCl)c1ccc(F)cc1,31.3%
12,O=C(CCl)Nc1ccc(OC(F)(F)F)cc1,86%
13,O=S(=O)(F)c1ccc2ccccc2n1,69.3%
14,O=C(CCl)c1cc(F)ccc1O,38.8%
15,COc1ccccc1C(=O)Nc1cccc(S(=O)(=O)F)c1,4.59%
16,N#Cc1cccnc1S,11.9%
17,C=CC(=O)NC1CC(OC)C1(C)C (stereo not drawn),-3.29%
18,C=CC(=O)N1CC(Cc2cccc(C)c2)C1,6.59%
19,CCC(C)c1ccccc1NC(=O)CCl (stereo not drawn),16.8%
20,C=CC(=O)NC(NC(=O)C=C)c1ccccc1F,14.4%
21,Cc1cc(C(=O)CCl)c(C)n1C1CCS(=O)(=O)C1 (stereo not drawn),35.7%
22,O=C(CCl)N1CCN(c2ccc([N+](=O)[O-])cc2)CC1,7.53%
23,O=C1OCCC1Sc1ccc2ccccc2n1 (stereo not drawn),-0.865%
24,CCN(Cc1ccc(C#N)cc1F)C(=O)CCl,16.8%

row,Compound,Inhibition %
1,C=CC(=O)Nc1ccc(OCC)c(CO)c1,4.38%
2,O=C1OCCC1Sc1nnc(-c2cccs2)o1 (stereo not drawn),21.8%
3,C=CC(=O)N1CCN(S(=O)(=O)CC)CC1,11.7%
4,CC(c1nc2ccccc2s1)N(C)C(=O)CCl (stereo not drawn),97.3%
5,O=C1OC[C@@H]2CN(Cc3ccccc3)C[C@H]12 (racemic),6.21%
6,CC1(C)OB(CC2CC3(CCOCC3)C2)OC1(C)C,3.09%
7,N#CN(Cc1ccno1)c1ccc(F)cc1,15.5%
8,CCOc1ccc(S(=O)(=O)n2nc(C)cc2C)cc1C,7.03%
9,COc1ccc(C(C)(C)C)cc1NC(=O)CCl,10.8%
10,CC1CC1C(=O)N1CCC(S(=O)(=O)F)CC1 (stereo not drawn),72.2%
11,CC1CCC2(CC1)NC(=O)N(CC=CCl)C2=O (stereo not drawn),-0.501%
12,C=CC(=O)NCc1c(C)noc1C,13.4%
13,C=CC(=O)N(Cc1cccc(C)n1)Cc1cccc(C)n1.O=C(O)C(F)(F)F,8%
14,CN(C)C(=O)c1cccc(NC(=O)CCl)c1,12.2%
15,Cl.N[C@@H]1CC[C@H](CS(=O)(=O)F)C1 (racemic),22.9%
16,CN(CCOc1ccccc1F)C(=O)CCl,94.1%
17,Cc1cc(C)n(CC2CCCN2C2CC(C)OC2=O)n1 (stereo not drawn),-2.43%
18,Cc1ccc(B2OC(C)(C)C(C)(C)O2)c(C#N)c1,-0.714%
19,C=CC(=O)N1CC(c2ccccc2)C1,12.4%
20,O=C(CCl)N1CCC(C(=O)N2CCCCC2)CC1,18.3%
21,C=CC(=O)N1CCCc2[nH]c3ccc(F)cc3c2C1,71.3%
22,O=C(O)[C@H]1CCCN1C(=O)C=Cc1ccccc1F,8.2%
23,CN1CCN(C(=O)CCl)CC1.Cl,1.98%
24,O=C(CCl)c1ccc2[nH]c(=O)oc2c1,2.68%

row,Compound,Inhibition %
1,OB(O)C1=CCN(Cc2ccnn2-c2ccncc2)CC1,61.3%
2,Cc1ccc(C=CS(=O)(=O)NCC(=O)O)cc1,81.7%
3,NC(=O)CCc1ccc(C(=O)CCl)cc1,82.5%
4,CC1CC(Sc2nccc(C(F)(F)F)n2)C(=O)O1 (stereo not drawn),3.32%
5,O=C(CCl)Nc1ccc(N2CCCCC2)nc1,88.9%
6,O=S(=O)(F)c1ccc(Br)cc1,13.2%
7,O=C(O)c1cc(S(=O)(=O)F)cs1,90%
8,CCC(CSC)Nc1ccc(C#N)nc1 (stereo not drawn),11.4%
9,O=C(O)c1csc(NS(=O)(=O)C=Cc2ccccc2)c1,62.5%
10,Cc1ccccc1OCC1CO1 (stereo not drawn),13.4%
11,CCc1cnccc1C(=O)N1CCCC(C2OCCO2)C1 (stereo not drawn),12.5%
12,COc1cccc(C2CCCN2C(=O)CCl)c1 (stereo not drawn),2.56%
13,C=CC(=O)NC1CCCN(c2ccc(F)cc2C)C1 (stereo not drawn),6.65%
14,O=C(O)c1ccc(NS(=O)(=O)C=Cc2ccccc2)cc1,6.88%
15,Nc1ccc(N2CCC2=O)cc1,16.5%
16,COc1cc(CO)ccc1B1OC(C)(C)C(C)(C)O1,4.39%
17,CN(Cc1ccccc1Br)C(=O)CCl,93.9%
18,C=CC(=O)N1CCCCC1CS(C)(=O)=O (stereo not drawn),5.69%
19,Cc1ccc(CN(C)C(=O)CCl)cc1,68.9%
20,O=C1N(c2ccccc2)C(c2ccco2)C1(F)F (stereo not drawn),3.32%
21,Cc1cc(C)n(CCCNc2ccnc(C#N)c2)n1,3.45%
22,CS(=O)(=O)n1cnc2ccccc21,11.4%
23,CC1(C)OB(c2cccc(N)c2)OC1(C)C,12.8%
24,Cl.O=C(CCl)Nc1ccc(N2CCCCC2)cc1,89.3%

row,Compound,Inhibition %
1,Cc1ccc(NC(=O)C(C#N)=Cc2cn(C)cn2)c(C)c1,10.3%
2,Cl.O=C(CCl)c1csc(N2CCCCC2)n1,2.02%
3,CCCC(C#N)NS(=O)(=O)c1ccc(S(=O)(=O)F)cc1 (stereo not drawn),33.3%
4,N#CC(=Cc1ccc(CSC(F)F)o1)C(N)=O,16.4%
5,CCc1nc(C)cn1S(=O)(=O)c1cc(Cl)ccc1OC,5.69%
6,O=C1CN=C(S)N1c1ccccc1Cl,5.52%
7,c1ccc(OCC2CO2)cc1 (stereo not drawn),9.6%
8,O=C(CCl)NC(=O)Nc1ccccc1F,-2.13%
9,CN1CCN(c2cccc(C#N)n2)CC1,5.08%
10,Cc1nn(S(=O)(=O)c2ccccc2)c(C)c1C,6.77%
11,CC(C)NC(=O)C(C#N)=Cc1ccccc1Cl,6.2%
12,O=C(O)CNC(=O)C12CC3CC(CC(Cl)(C3)C1)C2,7.56%
13,O=C(c1cccc(S(=O)(=O)F)c1)N1CCCn2ncc(C3CC3)c21,6.74%
14,CC(C#N)NS(=O)(=O)c1ccc(S(=O)(=O)F)cc1 (stereo not drawn),23.5%
15,CC1C(=O)Nc2ccc(C(=O)CCl)cc21 (stereo not drawn),85.9%
16,O=C(CCl)N1c2ccccc2CCc2ccccc21,61%
17,CN(C)C(=O)c1ccc(NC(=O)CCl)cc1,44.1%
18,O=C(CCl)Nc1ccc(N2CCCC2=O)cc1,9.28%
19,Cc1cc(NS(=O)(=O)c2ccc(S(=O)(=O)F)cc2)c[nH]c1=O,92.6%
20,Cn1cc(NS(=O)(=O)C=Cc2ccccc2Cl)cn1,28.6%
21,CC1(C)OB(c2cccc(CN3CCOCC3)c2)OC1(C)C.Cl,25.8%

# Reference: paper PMC9574860, “Chemical Toolkit for PARK7: Potent, Selective, and High-Throughput” (Journal of Medicinal Chemistry, 2022)
